# Rows were chosen to be rich in hits. Some 9.4% of all compounds tested hit in one or more screens of this group.
# Rab9 promoter act – activators of Rab9 promoter; Huh7 Rab9 promoter-luciferase reporter, luminescence, 24 h; Potency, µM (titrated, usually from 9.22 µM), without a hit: top-dose activation, negative = inhibition, most hits filed as activators; 320,000 compounds, 2.8% hits; note: % of control where 0% means no effect; nearly all actives have a fitted effect of over 60% in size
#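 Luciferase signal after 10 min detection reagent at ambient indicates Rab9 promoter upregulation; stably transfected Huh7 cells were treated 24 h with compound in DMSO at 37 °C, 5% CO2.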
# ELG1 DNA repair – ELG1-dependent DNA repair inhibition. HEK293T ELG1-luciferase reporter, luminescence, 16 h; DNA damage induced by 5-fluorouridine. Potency, µM (highest dose often 46.1 µM), for the others: top-dose activity change, negative = inhibition, usual class: inhibitors. 330,000 compounds, 2.3% hits. AID 504467; note: % is set by controls: 0 for no effect and ±100 for the full control effect; nearly all actives have a fitted effect of over 55% in size
#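 Step one: seed 2,000 cells per well. Step two: pin-transfer compound or DMSO alongside 5-fluorouridine. Step three: incubate 16 hr, 37 °C, 5% CO2. Step four: add ONE-Glo, wait 30 min, read luminescence.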
# FLuc counter – firefly luciferase modulation, counter-screen for miR-21 project; Potency, µM (highest dose often 57.5 µM), for the others: at the top dose activity change, negative = inhibition, hits mostly inhibitors; purified FLuc, Km substrates, luminescence inhibition; AID 588342; 360,000 compounds, 6.9% hits; P08659;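 note: plate controls were vehicle for no effect and reference inhibitor for full effect; nearly all actives have a fitted effect of over 55% in size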
# Target sequence (P08659 whole entry, looked up): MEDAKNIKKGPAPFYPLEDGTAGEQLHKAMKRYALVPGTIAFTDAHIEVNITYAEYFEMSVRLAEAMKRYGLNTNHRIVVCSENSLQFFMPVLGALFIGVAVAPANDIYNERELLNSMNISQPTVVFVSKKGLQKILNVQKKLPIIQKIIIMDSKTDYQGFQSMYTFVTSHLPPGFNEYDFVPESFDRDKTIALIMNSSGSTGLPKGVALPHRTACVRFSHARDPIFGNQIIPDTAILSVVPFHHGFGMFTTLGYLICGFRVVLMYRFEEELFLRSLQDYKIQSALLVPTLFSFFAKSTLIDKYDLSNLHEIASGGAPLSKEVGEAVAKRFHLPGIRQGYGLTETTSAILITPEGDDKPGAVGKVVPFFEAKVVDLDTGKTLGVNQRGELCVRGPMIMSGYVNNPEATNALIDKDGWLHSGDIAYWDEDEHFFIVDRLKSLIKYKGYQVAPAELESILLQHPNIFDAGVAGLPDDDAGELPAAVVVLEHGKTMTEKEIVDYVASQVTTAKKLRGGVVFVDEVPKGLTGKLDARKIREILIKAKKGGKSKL
#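 Purified P. pyralis luciferase (10nM final) with 10uM D-luciferin and 10uM ATP (Km levels) in 50mM Tris acetate pH 7.5, 10mM Mg acetate, 0.01% Tween-20, 0.05% BSA; qHTS 6-point titration, ~60 µM downward; luminescence read.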
# ELG1 genotox – genotoxicity induction in ELG1-luciferase HEK293T cells | Potency, µM (series often up to 46 µM), without a hit: top-dose activity change, positive = activation, hits mostly activators | HEK293T ELG1-luciferase reporter, luminescence, 16 h | 330,000 compounds, 1.3% hits; note: % of control where 0% means no effect; nearly all actives have a fitted effect of over 60% in size
#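 ELG1-luciferase HEK293T cells, 2,000/well; compound pinned in; 16 hr, 37 °C, 5% CO2; ONE-Glo, 30 min RT; luminescence on CCD imager.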
# SMN2 splice enh – increases expression of the SMN2 splice variant; HEK293 SMN2-luciferase splicing reporter, luminescence, 30-36 h; Potency, µM (doses to about 46.1 µM), without a hit: at the highest dose activity change, positive = activation, most hits filed as activators; 210,000 compounds, 2.8% hits; AID 1458; note: % of control where 0% means no effect; nearly all actives have a fitted effect of over 55% in size
#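 HEK293 cells carry an SMN2 […]–luciferase reporter in which exon 7 inclusion puts luciferase in frame. Cells were plated 10-12 h before compound addition, then incubated 30-36 h at 37C. ONE-Glo luminescence was read; sodium butyrate at 4.5 mM final served as control.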
# NPC1 prom act – activators of NPC1 promoter | 320,000 compounds, 2.4% hits | Huh7 NPC1 promoter luciferase reporter, 24 h | AID 485313 | Potency, µM (highest dose often 9.22 µM), without a hit: at the top dose activation, actives largely listed as activators; note: % of control where 0% means no effect; nearly all actives have a fitted effect of over 60% in size
#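 In 1536-well qHTS, Huh7 cells harboring an NPC1 promoter–luciferase construct received compound for 24 h; activation was quantified by luminescence following luciferase reagent addition.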
# * marks the source's active call; other numbers are inactive results; ? = inconclusive; . = no result shown; [ ] = remark or other dose. Calls come from the whole dose curve; as a rule, active = well fitted curve in the direction sought with a large enough effect; inconclusive = small, poorly fitted or top-dose-only effect, or another doubt; inactive = no such curve, though single readings can be large; an effect the other way counts as inactive or inconclusive. Potency is the fitted concentration of half-maximal effect.
SMILES,Rab9 promoter act,ELG1 DNA repair,FLuc counter,ELG1 genotox,SMN2 splice enh,NPC1 prom act
Cn1c(=O)n(Cc2ccc(Cl)cc2)c(=O)c2c1nc1n2CCN1Cc1ccco1,1%,26µM*,0%,-14%,-11%,-1%
COc1ccccc1OCCSc1nnnn1-c1ccc(C)cc1,-5%,?,17µM*,?,?,15%
CCN(CC)S(=O)(=O)c1ccc(N2CCOCC2)c(NC(=O)c2cc(C)cc(C)c2)c1,12%,8.2µM*,0%,-3%,4%,-2%
CC(=O)c1ccc(N2CCN(C(=O)c3cc4c(s3)-c3ccccc3OC4)CC2)cc1,.,.,-7%,.,7%,.
Clc1cccc(-c2nc3ccccn3c2Nc2ccc3c(c2)OCCO3)c1,.,.,?,.,-19%,.
CCOC(=O)C1=C(CN(CC)Cc2ccccc2)NC(=O)NC1c1ccc(OC(C)C)cc1 (centres undefined),.,.,3%,.,-61%,.
COc1ccc(C(=O)CN2Cc3ccccc3C2=N)cc1,2.5µM*,?,11µM*,2.6µM*,.,4µM*
O=C(NCc1cc([N+](=O)[O-])ccc1O)c1cccnc1Sc1ccccc1Cl,-5%,-1%,15µM*,-8%,.,-5%
O=[N+]([O-])c1ccc(C2=Nn3c(nnc3-c3ccc(Cl)cc3)SC2)o1,.,.,.,.,-6%[9.22 µM],.
Cc1cccc2cc(-c3nc4ccc(C(=O)O)cc4[nH]3)c(=O)oc12,?,?,0.43µM*,?,.,?
O=C(Nc1ccc(OCC(=O)N2CCN(S(=O)(=O)c3ccccc3)CC2)cc1)c1ccco1,-1%,-5%,11µM*,-4%,22%,3%
NC(=O)C1CCN(C(=O)c2cc(-c3ccc(Cl)cc3)nc3ccccc23)CC1,.,?,.,-6%,.,.
COc1ccc(-c2csc(Nc3ccc(C)cn3)n2)cc1OC,?,?,17µM*,-1%,-19%,4%
COc1ccc(-c2csc(Nc3cc(C)ccn3)n2)cc1OC,?,?,11µM*,5%,.,?
CC1=NN(C(N)=S)C(=O)C1N=Nc1cccc2ccccc12 (centres undefined),?,?,17µM*,?,?,?
COc1cccc(C(c2sc3nc(-c4ccco4)nn3c2O)N2CCN(C)CC2)c1 (centres undefined),.,.,5%,.,.,.
COc1ccc(N2CCN(CCCNC(=O)c3cnn(-c4ccc(C)cc4)c3-n3cccc3)CC2)cc1,.,.,5%,.,.,.
CCCN1C(=O)c2ccc(C(=O)Nc3cc(C)ccc3O)cc2C1=O,?,?,3.4µM*,?,.,2.2µM*
Cc1cccc(-n2cnc3c(c2=O)c2nc4ccccc4nc2n3Cc2ccco2)c1,0%,18µM*,?,15%,?,-2%
COc1ccc(-c2cc(C(=O)NC3CCCC3)no2)cc1,1.8µM*,?,2.1µM*,3.7µM*,.,0.79µM*
O=C(Cc1cc(=O)[nH][nH]1)N/N=C/c1ccccc1Cl,-5%,11%,-11%,-4%,8%,-2%
C=CCn1c(-c2ccc(OC)cc2)nc2nc3ccccc3nc21,-1%,0%,?,14%,10µM*,1%
NC(=O)CSc1ncc2c(n1)-c1ccccc1N(Cc1cccc(F)c1)S2(=O)=O,.,.,-2%,.,.,.
COc1cccc(/C=C2/Oc3ccccc3N(CC(=O)NCC3CCCO3)C2=O)c1 (centres undefined),3%,-14%,9.5µM*,-6%,.,0%
CC(C)C(=O)Nc1ccc(NC(=O)c2cccnc2)cn1,0%,?,0%,5%,2%,-6%
SMILES,Rab9 promoter act,ELG1 DNA repair,FLuc counter,ELG1 genotox,SMN2 splice enh,NPC1 prom act
CCNC(=O)CC1SC(=Nc2cccc3ccccc23)N(C)C1=O (centres undefined),1%,14%,0%,3%,10%,-7%
CC1CCN(c2ccc3nnc(CCC(=O)N4CCN(c5ccc(F)cc5)CC4)n3n2)CC1,-6%,?,2%,-6%,.,-5%
COc1ccc(-c2cc(C(=O)Nc3ccc(C)c(N)c3)c3ccccc3n2)cc1,15%,?,5.4µM*,5%,.,23%
COc1ccc(OC)c(/C=N/NC(=O)c2cnccn2)c1,-6%,3%,0%,0%,.,2%
CCN(CC)S(=O)(=O)c1ccc(N2CCc3ccccc3C2)nc1,29%,-1%,?,-3%,.,26%
Cn1c(O)c(N=NC(=O)c2ccccc2O)c2ccccc21,?,?,3µM*,7.3µM*,.,3.5µM*
Cc1cc(C)nc(SCc2ccc(C(=O)N/N=C/c3ccccc3C(=O)O)cc2)n1,-10%,3%,?,0%,10%,-3%
CCOc1cc(/C=C2\SC(=S)N(NC(=O)c3cccnc3)C2=O)ccc1O,-2%,7%,27µM*,0%,-2%,0%
Cc1cc(Cl)c(OCCCn2ccnc2)c(Br)c1,-4%,-17%,4%,-1%,-26%,-2%
Cc1ccc(SCc2cn3c(C)csc3n2)cc1,0.63µM*,?,2.1µM*,1.6µM*,8.9µM*,0.63µM*
COc1cc(/C=N/Nc2nc3c(c(=O)n(C)c(=O)n3C)n2Cc2ccccc2)ccc1OC(=O)c1ccco1,-7%,18µM*,1%,0%,-33%,-2%
CC#CCC1(C(=O)OC)C(=O)NC[C@H]1c1ccccc1 (some centres undefined),.,.,.,.,-7%,.
C[C@@](N)(C(=O)O)[C@@H]1C[C@@H]1C(=O)O,.,.,.,.,-10%,.
O=C(CSc1ccccc1C(=O)O)c1ccc(Cl)cc1,4µM*,?,11µM*,?,.,4µM*
COc1ccc(-c2ccc(SCC(=O)NCc3ccco3)nn2)cc1OC,3%,29%,21µM*,6%,3%,6%
CS(=O)(=O)n1nc(OC(=O)c2cccc3ccccc23)cc1N,27%,14%,17µM*,5%,5%,7%
CCc1ccc(-n2nc(CO)c(C(=O)NC(C)c3ccc(Cl)cc3)n2)cc1 (centres undefined),.,.,-19%,.,4%,.
Cn1cccc1C(=O)OCc1ccc(C(C)(C)C)cc1,?,?,11µM*,?,.,-35%
COc1ccc(NC(=O)c2sc3nc4c(cc3c2N)CCCCCC4)cc1OC,.,.,-2%,.,1%,.
Cc1cc2oc(=O)c(CC(=O)NCCCO)c(C)c2c2occ(C(C)(C)C)c12,0%,6%,11µM*,-1%,.,16%
COc1ccc(C(=O)COc2ccc(F)cc2)c(O)c1,?,?,13µM*,?,.,3.2µM*
NC(=O)C1CCN(CC(=O)Nc2ccccc2C(=O)NC2CC2)CC1,2%,15%,0%,2%,.,1%
